Assay outcomes (PubChem BioAssay)
PLAP activator: PLAP enzyme activators, biochemical, luminescence, HTS; purified PLAP enzyme, luminescent substrate read-out; hits give high values; 96,000 compounds, 1.2% hits; activation fold at 20 µM; Alkaline phosphatase, placental type (Homo sapiens), P05187; in the data active means activation fold above about 2
Target sequence (P05187 whole entry, looked up): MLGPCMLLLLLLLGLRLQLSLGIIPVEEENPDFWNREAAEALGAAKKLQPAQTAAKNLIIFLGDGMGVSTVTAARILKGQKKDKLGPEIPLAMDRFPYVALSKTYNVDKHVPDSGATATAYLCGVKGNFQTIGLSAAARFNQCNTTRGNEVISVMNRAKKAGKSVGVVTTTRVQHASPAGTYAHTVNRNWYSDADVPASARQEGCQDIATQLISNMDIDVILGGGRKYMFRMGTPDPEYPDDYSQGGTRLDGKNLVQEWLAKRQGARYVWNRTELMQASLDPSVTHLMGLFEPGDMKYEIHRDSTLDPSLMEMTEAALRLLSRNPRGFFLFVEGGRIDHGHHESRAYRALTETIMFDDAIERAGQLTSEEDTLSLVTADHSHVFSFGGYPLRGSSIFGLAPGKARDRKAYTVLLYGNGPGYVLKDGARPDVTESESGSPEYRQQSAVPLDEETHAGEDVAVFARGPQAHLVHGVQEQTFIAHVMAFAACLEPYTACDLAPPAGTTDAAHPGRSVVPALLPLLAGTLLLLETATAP
E-sel TNF inh: E-selectin induction blockers in HUVEC – imaging, immunofluorescence, high content, primary screen. HUVEC TNFa-induced E-selectin immunofluorescence. inhibition, % at 2 µM. 120,000 compounds, 0.71% hits. AID 1246, 2008;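 active means inhibition above the batch mean plus 3 SD, and confirmed as a hit on visual image review, cut at about 43% in these data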;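 further: 0% = TNF-stimulated DMSO wells and 100% = unstimulated control wells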
HUVEC tox TNFa: cytotoxicity in TNFa-stimulated HUVEC, primary screen, cytotoxicity control for VCAM1 expression modulator project, imaging, Hoechst nuclei count; HUVEC TNFalpha-stimulated, Hoechst cell count; cell count reduction, % at 2 µM; 93,000 compounds, 0.17% hits;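 active means cell count reduction exceeding the screen mean by over 5 SD, scaled to untreated wells per plate, cut at about 78% in these data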;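 further: cells counted after 24 h of TNF alpha exposure following the 1 h pretreatment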
VCAM1 TNFa inh: inhibitors of TNFa-induced VCAM1 expression, primary screen, imaging, HUVEC, TNFa stimulus, immunofluorescence; 95,000 compounds, 0.48% hits; AID 802, 2007; inhibition, % at 2 µM; HUVEC TNFa-induced VCAM-1 immunofluorescence, high-content imaging;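 active means inhibition above the batch mean plus 3 SD, with images confirmed as a hit by eye, cut at about 37% in these data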;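 further: 0% = TNF-stimulated DMSO wells and 100% = unstimulated control wells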
cytoskel mod: modifiers of F-actin cytoskeleton organization, primary screen, imaging, HUVEC, phalloidin staining, high-content imaging | AID 836, 2007 | 91,000 compounds, 0.18% hits | HUVEC TNFa F-actin phalloidin imaging | inhibition, % at 2 µM;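 active means inhibition above the batch mean plus 3 SD and confirmed as a hit by visual image inspection, cut at about 30% in these data, passing the limit was not always enough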
An asterisk follows results filed as active; nt = no result shown. Rows were chosen to be rich in hits. Some 2% of all compounds tested hit in one or more screens of this group.

SMILES	PLAP activator	E-sel TNF inh	HUVEC tox TNFa	VCAM1 TNFa inh	cytoskel mod
NC(=O)c1ccc(-c2ccc(Br)cc2)o1	0.7	43*	-10	-8	-3
CCOC(=O)c1cnc(Nc2nc3ccccc3o2)nc1C	2.8*	-6	-6	-24	6
COc1ccc(C(C(=O)NCCC(C)C)N(CCN2CCOCC2)C(=O)Cn2nnc3ccccc32)c(OC)c1 (centres undefined)	nt	-10	nt	nt	nt
COCCCNCCCCOc1ccc(OCc2ccccc2)cc1	nt	66*	nt	nt	nt
COc1ccc(Nc2cc(C(=O)NCCCN3CCOCC3)c3ccccc3n2)cc1OC	1.6	14	-24	17	35*
COc1ccc(/C=N/NC(=O)C2C(=O)NCC2c2ccccc2)c(OC)c1 (centres undefined)	nt	-6	nt	nt	nt
Cc1c(Cl)c([N+](=O)[O-])nn1Cc1ccc(C(=O)N/N=C\c2cccc(Br)c2)o1	1.3	2	3	-5	25
COc1cccc(S(=O)(=O)Nc2ccc(C(=O)N3CCN(C(=O)c4ccco4)CC3)cc2)c1	nt	97*	-2	26	1
Cc1cccc(C)c1NC(=O)CSc1nnc([C@@H]2CCCN2C(=O)OC(C)(C)C)o1	1.2	-44	nt	nt	nt
CCOc1cc(CNc2ccc3c(c2)OCCO3)cc(Br)c1OC	1	-34	37	43	39*
O=c1cc(CSc2nnc(Nc3ccccc3)s2)nc2sccn12	0.9	0	-15	-8	-9
CC(c1nnc(SCC(=O)Nc2cccnc2Cl)n1Cc1ccccc1)N(C)C (centres undefined)	nt	-3	nt	nt	nt
CC1(C)C(=O)NCCN1C(=O)CCC(=O)O	nt	12	nt	nt	nt
O=C(O)CCn1c2c(c3ccccc31)CCCC2	1.4	28	0	14	1
COc1cccc(N2C(=O)N(c3ccccc3)C3CS(=O)(=O)CC32)c1 (centres undefined)	1	10	-7	-7	46
O=C1N(c2ccccc2)C2CS(=O)(=O)CC2N1c1ccc(Br)cc1 (centres undefined)	0.8	100*	5	4	0
Cc1nnc(NC(=O)CSc2nnc(CCc3nc4ccccc4[nH]3)n2C)s1	2.1*	nt	-32	-1	-11
COc1ccc(NC(=O)CCN2C(=O)C3CC=C(Cl)CC3C2=O)cc1 (centres undefined)	nt	11	nt	nt	nt
O=C(Nc1ccc(Br)cc1)c1ccco1	0.8	3	9	-3	0
CCOc1ccccc1/C=N/Nc1ccccc1[N+](=O)[O-]	0.9	4	22	59*	-7
Cc1cccc(N2CCN(C(=O)CCc3nc4ccccc4[nH]3)CC2C)c1 (centres undefined)	2.2*	11	-26	2	-2
O=C(CSc1ncn[nH]1)c1ccccc1	2.2*	-6	-26	-7	34
CCCCN(CC)C(=O)C1CCC(=O)N(c2ccc(OC)cc2)C1c1ccc(OC)c(OC)c1 (centres undefined)	nt	nt	17	7	-12
O=C(CN1CCN(S(=O)(=O)c2ccc(Cl)cc2)CC1)NC(=O)NC1CCCCC1	2*	nt	-28	2	9
Cc1ccn2cc(CNC(=O)c3cccs3)nc2c1	1	7	-7	1	-4
SMILES	PLAP activator	E-sel TNF inh	HUVEC tox TNFa	VCAM1 TNFa inh	cytoskel mod
O=C1c2[nH]nc(-c3ccccc3O)c2C(c2cccc(O)c2)N1Cc1ccco1 (centres undefined)	2.2*	-9	14	3	-59
CCOc1cc(N2CCOCC2)c(OCC)cc1NS(=O)(=O)c1ccc(Cl)s1	1	89*	2	3	-34
O=C(C1CCCO1)N1CCN(Cc2c(O)ccc3ccccc23)CC1 (centres undefined)	2.4*	5	-11	-2	6
Cc1oc2c(CN3CCOCC3)c(O)ccc2c(=O)c1-c1ccc(Br)cc1	1.2	4	-40	29	2
CCN1CCN(CC(=O)Nc2cc(C)c(C)cc2[N+](=O)[O-])CC1	nt	9	nt	nt	nt
CN1CC(=O)N/C1=N\C(=O)Nc1ccc2c(c1)N(C)C(=O)CS2	2.8*	4	nt	8	4
OCCC1CN(Cc2nc3ccccc3s2)CCN1CCc1ccccc1 (centres undefined)	nt	-9	nt	nt	nt
O=C(Nc1cc2ccccc2oc1=O)c1ccccc1	nt	72*	nt	nt	nt
Cc1ccnc(SCC(=O)Nc2c(C)n(C)n(-c3ccccc3)c2=O)n1	0.9	-15	-12	2	6
